Data from PubChem BioAssay (NCATS).
Results filed as inconclusive are left out. Where a call stands in place of a potency, no number is given. Unmarked numbers belong to inactive results. Active and inactive are the calls of the source. Calls follow the shape of the dose curve; as a rule, active = well fitted cell-killing curve with a large enough effect; inconclusive = small, poorly fitted or top-dose-only effect; inactive = no such curve, though single readings can be large or run the other way.

Assay: qHTS of pediatric cancer cell lines to identify multiple opportunities for drug repurposing: Primary screen for SK-N-SH cells (AID 1347098); also: nearly all actives have a fitted effect of over 65% in size
Conditions: SK-N-SH viability, CellTiter-Glo luminescence, 48 h; series mostly up to 57 µM
Source text: Drug repurposing or repositioning has been offered as a strategy for drug development in oncology programs. This approach has special potential for childhood cancers and other rare or orphan diseases, where the expected return on new drug development has been a disincentive to pharmaceuticals.
In this project we exploit the poly-pharmacology of drugs to discover new indications via phenotypic screening of a panel of 19 well-characterized cell lines derived from solid tumors seen in children and adolescents. The goal is to identify approved drugs with previously unrecognized anticancer properties that has the potential to reveal new mechanisms and biological processes involved in carcinogenesis or drug resistance. We employed a titration-based paradigm (quantitative high-throughput screening or qHTS), where all compounds were tested at multiple concentrations for their effect on cell viability. Concentration-response curves (CRCs) were derived directly from the primary screen, and both potency and efficacy values were used to identify compounds with robust bioactivity profiles. We screened the NIH Chemical Genomics Center (NCGC) Pharmaceutical Collection (NPC) and Mechanism Interrogation Plate (MIPE) small molecule collections of approved and investigational compounds against these cell lines; and measured metabolically active cells after 48 hours of compound treatment as a proxy for cell viability.
Assay Submitter: Nathalia J. Martinez, National Center for Advancing Translational Sciences, National Institutes of Health, Rockville, MD, USA; email: natalia.martinez@nih.gov
[1] Shen, M et al. Quantitative high-throughput phenotypic screening of pediatric cancer cell lines identifies multiple opportunities for drug repurposing. Oncotarget 2017 Dec 19;9(4):4758-4772. PMID 29435139.
The cells were obtained from University of North Carolina (UNC), Pediatric Preclinical Testing Program (PPT), and Coriell Institute (CI).
qHTS cell viability assay:
Cells were assayed in growth media at a density of 500-1,000 cells/well. Five microliters of cells were dispensed into 1,536-well, white, solid-bottom, TC-treated plates (Greiner Bio One) using a multidrop dispenser and incubated at 37 degrees C, 5% CO2, under a humidified atmosphere for 5 hours. Twenty-three nanoliters of compounds and controls (neutral control DMSO or positive control bortezomib at final concentration of 2.3 µM) were subsequently transferred by Kalypsys pintool. For primary screens, the MIPE collection was tested at 11-point dilutions (final concentrations range from 0.78 nM to 46 µM) and the NPC collection at 8-point dilutions (final concentrations range from 0.59 nM to 46 µM). Compounds tested in follow-up screens were assayed at 11-point dilutions. Cells were incubated for 48 hours, followed by addition of 3 µL of CellTiter-Glo (Promega). After a 15 min incubation at room temperature, samples were analyzed for luminescence intensity using a ViewLux High-throughput CCD imager equipped with clear filters.
Potency is read from the fitted curve at half-maximal effect.

Row | Structure (SMILES) | Potency | activity change, negative = cytotoxic
1 | Cc1nccn1CC1CCc2c(c3ccccc3n2C)C1=O (stereo not given) | inactive | 
2 | COc1cc2nc(N3CCN(C(=O)C4CCCO4)CC3)nc(N)c2cc1OC (stereo not given) | inactive | 
3 | Cc1cccc(-c2[nH]ncc2-c2ccc3ncccc3n2)n1 | inactive | 
4 | O=c1oc2cc(O)ccc2s1 | inactive | 
5 | CNC[C@H](O)c1ccc(O)c(O)c1 | inactive | 
6 | O=C1c2c(O)cc(O)cc2OC(c2ccc(O)c(O)c2)C1O (stereo not given) | 30.4 µM (active) | 
7 | COc1cc(OC)c(C(=O)CCCN2CCCC2)c(OC)c1 | inactive | 
8 | O=c1c(O)c(-c2ccc(O)cc2O)oc2cc(O)cc(O)c12 | inactive | 
9 | N[C@@H](Cc1cc(I)c(Oc2cc(I)c(O)c(I)c2)c(I)c1)C(=O)O | inactive | 
10 | Cc1cc(Cl)ccc1OCCCC(=O)NO | 19.2 µM (active) | 
11 | CN(C)[C@@H](CCOc1cccc2ccccc12)c1ccccc1 | inactive | 
12 | CCCc1cc(=O)[nH]c(=S)[nH]1 | inactive | 
13 | Oc1ccc2ccccc2c1SSc1c(O)ccc2ccccc12 | 19.2 µM (active) | 
14 | Cc1cc(=O)c2c(O)c3c(O)cc(=O)c4c3c3c(cc(O)c1c23)C(C)(C)C=4O | inactive | 
15 | CCN(CCO)CCCC(C)Nc1ccnc2cc(Cl)ccc12 (stereo not given) |  | -2.15% [at 6 µM]
16 | CS(=O)(=O)OCCCCOS(C)(=O)=O | inactive | 
17 | O=C(NC(Cc1cc(=O)[nH]c2ccccc12)C(=O)O)c1ccc(Cl)cc1 (stereo not given) | inactive | 
18 | CC(=O)Nc1ccc(O)cc1 | inactive | 
19 | CCOC(=O)C1=C(O)C(=O)N(Cc2ccccc2)C1 | inactive | 
20 | S=c1nc[nH]c2nc[nH]c12 | inactive | 

Row | Structure (SMILES) | Potency | activity change, negative = cytotoxic
21 | Cc1cc2c(s1)Nc1ccccc1N=C2N1CCN(C)CC1 | inactive | 
22 | Clc1ccc(C(Cn2ccnc2)OCc2ccsc2Cl)c(Cl)c1 (stereo not given) | inactive | 
23 | C[C@@H](c1ncncc1F)[C@](O)(Cn1cncn1)c1ccc(F)cc1F | inactive | 
24 | CC1(C)NC(=O)N(c2ccc([N+](=O)[O-])c(C(F)(F)F)c2)C1=O | inactive | 
25 | CNC[C@@H](O)[C@@H](O)[C@H](O)[C@H](O)CO | inactive | 
26 | COCCCN1CCC(NC(=O)c2cc(Cl)c(N)c3c2OCC3)CC1 | inactive | 
27 | N=C(N)c1ccc2cc(OC(=O)c3ccc(N=C(N)N)cc3)ccc2c1 | inactive | 
28 | COc1ccc2cc([C@H](C)C(=O)O)ccc2c1 | inactive | 
29 | Cc1cc(O)c2c(c1)C(=O)c1cc(O)cc(O)c1C2=O | inactive | 
30 | C[C@H](Cc1ccc(O)c(O)c1)[C@@H](C)Cc1ccc(O)c(O)c1 | inactive | 
31 | CCN(CC)C(=S)SSC(=S)N(CC)CC | 0.114 µM (active) | 
32 | NS(=O)(=O)c1cc(C(=O)O)c(NCc2ccco2)cc1Cl | inactive | 
33 | Clc1ccc(C(Cn2ccnc2)OCc2c(Cl)cccc2Cl)c(Cl)c1 (stereo not given) | inactive | 
34 | Cn1c(NCCN(CCO)CCCc2ccc([N+](=O)[O-])cc2)cc(=O)n(C)c1=O | inactive | 
35 | Cc1ncc([N+](=O)[O-])n1CC(C)O (stereo not given) | inactive | 
36 | Cc1cc(=O)oc2cc(O)ccc12 | inactive | 
37 | CC(C)[C@H](N)C(=O)OCCOCn1cnc2c(=O)[nH]c(N)nc21 | inactive | 
38 | CC(C)c1ccc2oc3nc(N)c(C(=O)O)cc3c(=O)c2c1 | inactive | 
39 | O=C(O)c1cccnc1Nc1cccc(C(F)(F)F)c1 | inactive | 
40 | CCOC(=O)C1=C[C@@H](OC(CC)CC)[C@H](NC(C)=O)[C@@H](N)C1 | inactive | 
